The structures appear in SMILES notation. ± gives the standard deviation of the averaged measurements. In all, about 1,600 compounds were measured (“normalized intracellular growth (luminescence, IQM-normalized) in RAW264.7 macrophages”: median about 1, lowest 2% from about 0.43 on). The entries come from a sample that favours the lowest values as a whole.

In the test the test system is Salmonella enterica serovar Typhimurium SL1344. Kind of test: normalized intracellular growth (luminescence, IQM-normalized) in RAW264.7 macrophages (fraction of plate interquartile mean); higher = more bacterial growth (less inhibition). The conditions noted are these: 10 µM.

`Nc1ccn([C@@H]2O[C@H](CO)[C@@H](O)[C@@H]2O)c(=O)n1`: the normalized intracellular growth came out at 0.9664 ± 0.0095 (time point: T3 (3 h)) and 0.997 ± 0.037 (time point: Tfinal (~6 h)).
The matching figures for `O=C(OCc1ccccc1)c1ccccc1`: 0.966 ± 0.057 and 0.928 ± 0.069.
With `CCCCCCCCCCCCCCCC(=O)OC[C@@H](NC(=O)C(Cl)Cl)[C@H](O)c1ccc([N+](=O)[O-])cc1`, the normalized intracellular growth (time point: T3 (3 h)) is 1.04 ± 0.037 and the normalized intracellular growth (time point: Tfinal (~6 h)) amounted to 0.822 ± 0.14.
For `N#Cc1ccc2c(c1)N(CCCN1CCC(O)CC1)c1ccccc1S2` the same measures were 1.04 ± 0.014 and 0.869 ± 0.15.
For `Nc1ccc(S(=O)(=O)O)cc1.Nc1ccc(S(=O)(=O)O)cc1.[Zn]` the same measures were 1.01 ± 0.047 and 1.15 ± 0.099.
For `CN1CCN(c2cc3c(cc2F)c(=O)c(C(=O)O)cn3-c2ccc(F)cc2)CC1` the same measures were 0.634 ± 0.14 and 0.982 ± 0.093.
For `CN(C)[C@@H]1C(O)=C(C(N)=O)C(=O)[C@@]2(O)C(O)=C3C(=O)c4c(O)cccc4[C@@](C)(O)[C@H]3[C@H](O)[C@@H]12`, the normalized intracellular growth was determined as 1.01 ± 0.074 (time point: T3 (3 h)) and 0.0331 ± 0.014 (time point: Tfinal (~6 h)).
For the molecule `COc1ccc2cc(C(C)C(=O)O)ccc2c1` (configuration not stated), the normalized intracellular growth is 1.04 ± 0.036 (time point: T3 (3 h)) and 1.09 ± 0.089 (time point: Tfinal (~6 h)).
For `CCCCCCCCCCC[C@@H](C[C@@H]1OC(=O)[C@H]1CCCCCC)OC(=O)[C@H](CC(C)C)NC=O` the same measures were 0.987 ± 0.091 and 1.21 ± 0.048.
For `CC(O)CC(C)(C)O` (configuration not stated) the same measures were 1.05 ± 0.086 and 0.769 ± 0.19.
With `O=c1[nH]c(=O)n([C@H]2C[C@H](O)[C@@H](CO)O2)cc1F`, the normalized intracellular growth is, setting by setting: (time point: T3 (3 h)) 0.699 ± 0.043; (time point: Tfinal (~6 h)) 0.209 ± 0.03.
As to `OCC(S)CS` (configuration not stated), the normalized intracellular growth turned out to be 0.927 ± 0.011 (time point: T3 (3 h)) and 1.03 ± 0.053 (time point: Tfinal (~6 h)).
For the molecule `O=C(NCc1ccccc1)OCCO`, the normalized intracellular growth reads like this: (time point: T3 (3 h)) 1.24 ± 0.071; (time point: Tfinal (~6 h)) 1.33 ± 0.083.
The matching figures for `COc1c2occc2cc2ccc(=O)oc12`: 1.15 ± 0.034 and 1.36 ± 0.076.
For `O.O.O=C([O-])CN(CCN(CC(=O)[O-])CC(=O)O)CC(=O)O.[Na+].[Na+]` the same measures were 0.978 ± 0.021 and 1.02 ± 0.013.
Consider `CC[C@H]1OC(=O)[C@H](C)[C@@H](O[C@H]2C[C@@](C)(OC)[C@@H](O)[C@H](C)O2)[C@H](C)[C@@H](O[C@@H]2O[C@H](C)C[C@H](N(C)C)[C@H]2O)[C@](C)(O)C[C@@H](C)/C(=N\OCOCCOC)[C@H](C)[C@@H](O)[C@]1(C)O`, for which the normalized intracellular growth runs as follows: (time point: T3 (3 h)) 1.06 ± 0.03; (time point: Tfinal (~6 h)) 0.825 ± 0.42.
For the molecule `CC1=C(C/C=C(\C)CCC[C@H](C)CCC[C@H](C)CCCC(C)C)C(=O)c2ccccc2C1=O`, the normalized intracellular growth runs as follows: (time point: T3 (3 h)) 0.968 ± 0.067; (time point: Tfinal (~6 h)) 1.08 ± 0.064.
For `C[C@]12C=CC(=O)C=C1CC[C@@H]1[C@@H]2[C@@H](O)C[C@@]2(C)[C@H]1CC[C@]2(O)C(=O)COP(=O)(O)O` the same measures were 0.954 ± 0.029 and 1.16 ± 0.24.
Consider `Nc1nc(N)c2nc(CNc3ccc(C(=O)N[C@@H](CCC(=O)O)C(=O)O)cc3)cnc2n1`, for which the normalized intracellular growth worked out at 0.994 ± 0.021 (time point: T3 (3 h)) and 1.09 ± 0.15 (time point: Tfinal (~6 h)).
Take `C=C1c2c(Cl)ccc(O)c2C(=O)C2=C(O)[C@]3(O)C(=O)C(C(N)=O)=C(O)[C@@H](N(C)C)[C@@H]3[C@@H](O)[C@H]12.O=C(O)c1cc(S(=O)(=O)O)ccc1O`: the normalized intracellular growth worked out at 1.01 ± 0.065 (time point: T3 (3 h)) and 0.0256 ± 0.0064 (time point: Tfinal (~6 h)).
Consider `C[C@H](N[C@@H](CCc1ccccc1)C(=O)O)C(=O)N1Cc2ccccc2C[C@H]1C(=O)O`, for which the normalized intracellular growth is, setting by setting: (time point: T3 (3 h)) 1.03 ± 0.079; (time point: Tfinal (~6 h)) 1.08 ± 0.12.
With `CC(=O)OC1CC2CCC1(C)C2(C)C` (configuration not stated), the normalized intracellular growth amounted to 1.011 ± 0.01 (time point: T3 (3 h)) and 1.14 ± 0.018 (time point: Tfinal (~6 h)).
With `CC=CC1=C(C(=O)O)N2C(=O)[C@@H](NC(=O)[C@H](N)c3ccc(O)cc3)[C@H]2SC1`, the normalized intracellular growth reads like this: (time point: T3 (3 h)) 1.06 ± 0.039; (time point: Tfinal (~6 h)) 0.738 ± 0.11.
Consider `COc1ccc(C[C@H](N)C(=O)N[C@H]2[C@@H](O)[C@H](n3cnc4c(N(C)C)ncnc43)O[C@@H]2CO)cc1`, for which the normalized intracellular growth is, setting by setting: (time point: T3 (3 h)) 0.993 ± 0.058; (time point: Tfinal (~6 h)) 1.05 ± 0.16.
Turning to `CO/N=C(\C(=O)N[C@@H]1C(=O)N2C(C(=O)O)=C(COC(C)=O)CS[C@H]12)c1csc(N)n1`, the normalized intracellular growth runs as follows: (time point: T3 (3 h)) 0.898 ± 0.017; (time point: Tfinal (~6 h)) 0.178 ± 0.0072.
For `S=C1SCN(Cc2ccccc2)CN1Cc1ccccc1` the same measures were 1.01 ± 0.087 and 0.779 ± 0.14.
With `CO/N=C(\C(=O)N[C@@H]1C(=O)N2C(C(=O)OCOC(=O)C(C)(C)C)=C(/C=C\c3scnc3C)CS[C@H]12)c1csc(N)n1`, the normalized intracellular growth is, setting by setting: (time point: T3 (3 h)) 0.923 ± 0.047; (time point: Tfinal (~6 h)) 0.0689 ± 0.074.
For `C[N+](C)(C)CC(O)CC(=O)[O-]` (configuration not stated) the same measures were 0.978 ± 0.032 and 0.91 ± 0.16.
For the molecule `O=S(=O)(O)NC1CCCCC1`, the normalized intracellular growth turned out to be 0.688 ± 0.097 (time point: T3 (3 h)) and 0.748 ± 0.044 (time point: Tfinal (~6 h)).
`CN(C)c1ccc(C(=C2C=CC(=[N+](C)C)C=C2)c2ccc(N(C)C)cc2)cc1`: the normalized intracellular growth is, setting by setting: (time point: T3 (3 h)) 0.8927 ± 0.0022; (time point: Tfinal (~6 h)) 0.931 ± 0.03.
In turn, `NC(=O)CCCCC1CCSS1` (configuration not stated) came in with a normalized intracellular growth (time point: T3 (3 h)) of 0.996 ± 0.093 and a normalized intracellular growth (time point: Tfinal (~6 h)) of 0.817 ± 0.12.
Consider `N[C@@H](C(=O)N[C@@H]1C(=O)N2C(C(=O)O)=C(Cl)CS[C@H]12)c1ccccc1`, for which the normalized intracellular growth amounted to 1.03 ± 0.054 (time point: T3 (3 h)) and 1.08 ± 0.021 (time point: Tfinal (~6 h)).
As for `Nc1ncnc(Nc2ccc(Cl)cc2)n1`, the normalized intracellular growth came out at 1.1 ± 0.074 (time point: T3 (3 h)) and 0.945 ± 0.42 (time point: Tfinal (~6 h)).
For `CC(C)(C)CC(C)(C)c1cc(Cc2cc(C(C)(C)CC(C)(C)C)cc(-n3nc4ccccc4n3)c2O)c(O)c(-n2nc3ccccc3n2)c1` the same measures were 1.02 ± 0.096 and 1.19 ± 0.3.
For `O=C1c2ccccc2C(=O)C1c1ccc(Br)cc1` the same measures were 1.08 ± 0.047 and 1.15 ± 0.21.
As for `CN(C)c1ccc(O)c2c1C[C@H]1C[C@H]3[C@H](N(C)C)C(O)=C(C(N)=O)C(=O)[C@@]3(O)C(O)=C1C2=O`, the normalized intracellular growth by setting is: (time point: T3 (3 h)) 1.01 ± 0.091; (time point: Tfinal (~6 h)) 0.33 ± 0.14.
